Results filed as inconclusive are left out. Values without a mark were called inactive. The source made the active and inactive calls. The call rests on the fitted dose curve; in most records, active means well fitted cell-killing curve with a large enough effect in the repeat runs; inconclusive means weak or mixed curves, or effect the other way; inactive means no such curve, though single readings can be large or run the other way.
Experiment: qHTS assay to identify small molecule antagonists of the sonic hedgehog signaling (Shh) pathway - cell viability counter screen (AID 1259367); further: nearly all actives have a fitted effect of over 55% in size
Details: NIH/3T3 Gli1-Luc viability, CellTiter-Fluor, 24 h; series mostly up to 92.4 µM; viability change, negative = cytotoxic: at the top concentration
From the text: National Center for Advancing Translational Sciences [NCATS]
NIH Chemical Genomics Center [NCGC]
U.S. Environmental Protection Agency [EPA]
National Institutes of Environmental Health Sciences [NIEHS]
National Toxicology Program [NTP]
U.S. Food and Drug Administration [FDA]
The sonic hedgehog (Shh) pathway is essential for normal embryonic development. Dysregulation of the Shh pathway can cause severe developmental defects in organs. Therefore chemicals that interfere with the pathway are potential developmental toxicants. A cell line designated 3T3Gli1-Luc (DMB/OARSA/CFSAN/FDA, Laurel, MD), a NIH/3T3 derived clone containing stably integrated Gli1-Luc reporter is used to detect chemical interference of the Shh pathway, by changes in the expression of the firefly Luc gene under the control of the Gli1 transcriptional response element. This cell line was used to screen Tox21 libraries for identifying and prioritizing the potential developmental toxicants that interfere Shh pathway. Conditioned medium-stimulated mode was used to screen for chemicals inhibiting Shh signaling. The cytotoxicity of the compounds was tested in parallel by measuring the cell viability using CellTiter-Fluor assay system (Promega, Madison, WI) in the same wells.
Tox21 Assay Protocol Summary:
3T3 Gli1-Luc cells were dispensed at 2,000 per well in 5uL of culture medium into white solid bottom 1536-well plates (Greiner Bio-One, Monroe, NC) using a Multidrop Combi (Thermo Scientific, Waltham, MA) dispenser. The assay plates were incubated at 37 C and 5% CO2 for 4hr, and then 23nL of compounds dissolved in DMSO and positive control were transferred using a Pintool station (Wako, San Diego, CA). The compound transfer was followed by the addition of 1ul conditioned medium or assay buffer using two separate tips of Flying Reagent Dispenser (FRD, Aurora Discovery, San Diego, CA). The assay plates were incubated at 37C and 5% CO2 for 24hr. For viability read, after 23hr of compound treatment, 1uL of CellTiter-Fluor reagent (Promega Corporation, Madison, WI) was added to each well of the assay plates using Flying Reagent Dispenser (FRD, Aurora Discovery, San Diego, CA) and incubated the assay plates at 37C for 1hr. The fluorescence signal was quantified using a ViewLux plate reader (Perkin Elmer, Shelton, CT).
On the % scale 0 is the no-effect control and ±100 the full control effect; potency means the concentration at half of the fitted maximal effect.

SMILES	viability change, negative = cytotoxic	Potency
O=P(O)(O)Oc1ccccc1	-0.186%	
O=C1OC(=O)c2c(Br)c(Br)c(Br)c(Br)c21	-0.682%	
Cc1c[nH]c2ccccc12	-12.5% [at 42.5 µM]	
O[C@@H](CNC[C@H](O)[C@H]1CCc2cc(F)ccc2O1)[C@@H]1CCc2cc(F)ccc2O1		29.8 µM (active)
CCCCOCCOC(=O)c1cccnc1	3.27% [at 42.5 µM]	
ClC1=C(Cl)C1(Cl)Cl	4.81%	
Cc1ccc(S(=O)(=O)NC(=O)NC2CCCCC2)cc1	0.0397% [at 42.5 µM]	
O=C(NS(=O)(=O)/C=C/c1ccccc1)c1ccc(F)cc1Cl	2.01%	
CC(C)(C)CCCCCCOC(=O)c1ccccc1C(=O)OCCCCCCC(C)(C)C	3.69%	
CCCCCCCCCCCC(=O)OCC(O)CO (stereo not given)	-1.55%	
Cc1ccccc1S(N)(=O)=O	-0.345%	
CC1CCCO1 (stereo not given)	2.01%	
COc1cc(NCc2ccc3nc(N)nc(N)c3c2C)cc(OC)c1OC		15 µM (active)
CCC(=O)OCc1ccc(OC)cc1	3.77%	
N[C@@H](Cc1cc(I)c(O)c(I)c1)C(=O)O	-10.1% [at 42.5 µM]	
CSCC[C@H](NC(=O)[C@H](Cc1c[nH]c2ccccc12)NC(=O)CCNC(=O)OC(C)(C)C)C(=O)N[C@@H](CC(=O)O)C(=O)N[C@@H](Cc1ccccc1)C(N)=O	1.41% [at 42.5 µM]	
O=C(O)CO	-4.76%	
CCC(C)(C)C(=O)O	1.91%	
COc1cc(C(C)=O)ccc1OCCCN1CCC(c2noc3cc(F)ccc23)CC1	-0.406% [at 42.5 µM]	
O=C(O)c1cc(Cl)cc(Cl)c1O	-9.09%	

SMILES	viability change, negative = cytotoxic	Potency
O=C(O)CCC(=O)OC[C@@H](NC(=O)C(Cl)Cl)[C@H](O)c1ccc([N+](=O)[O-])cc1	-0.55% [at 42.5 µM]	
c1ccc2sc(SSc3nc4ccccc4s3)nc2c1	7.43% [at 19 µM]	
CC(=O)NNC(C)=O	1.44%	
CCN(CC)CC(=O)Nc1c(C)cccc1C(=O)OC	-8.13% [at 42.5 µM]	
O=C(O)CCCc1c[nH]c2ccccc12	7.95%	
CC(C)COC(=O)c1ccc(O)cc1	-15.5%	
NC(=O)c1ccccc1[N+](=O)[O-]	3.58%	
CC(CO)(CO)C(=O)O	-1.28%	
CN1CCCN(C(c2ccccc2)c2ccc(Cl)cc2)CC1 (stereo not given)		13.3 µM (active)
CCc1ccc(C)cc1	-2.38%	
O=C(O)c1cccc(C[C@@H]2COc3ccc(OCc4nc5cc(F)ccc5s4)cc3[C@@H]2O)c1	-0.149%	
CCOC(=O)C(C)O (stereo not given)	-0.408%	
COC(=O)C1=C(C)NC(C)=C(C(=O)OC(C)(C)CN(C)CCC(c2ccccc2)c2ccccc2)C1c1cccc([N+](=O)[O-])c1 (stereo not given)	-23.1% [at 42.5 µM]	
CC[C@@H](CO)NCCN[C@@H](CC)CO	4.09% [at 42.5 µM]	
CCCCC[C@H](O)/C=C/[C@H]1[C@H](O)CC(=O)[C@@H]1C/C=C\CCCC(=O)O	-27.3% [at 42.5 µM]	
CC(=O)N[C@@H](Cc1ccc(O)cc1)C(=O)O	0.37% [at 42.5 µM]	
CCN(CC)C(=O)N1CCN(C)CC1	9.47% [at 42.5 µM]	
O=S(=O)(Cl)c1c(Cl)cccc1Cl	1.11%	
CC(=O)OCCC1CCCCC1	-2.2%	
CCCCCCCC(=O)OCCCCCC	-8.42%	

Reference: PubChem BioAssay (Tox21)
